# This is one part of a sample in which the strongest signals are shown more often than they occur.
# What was measured:
# Experiment in all cases: glycan array binding signal (z-score within array); higher = stronger binding
# Details in all cases: glycan notation: IUPAC condensed, linker removed
# [1] = biological target: GlcNAc(a1-4)Gal(b1-4)GlcNAc(b1-3)Gal(b1-4)GlcNAc
# Outline: (§1)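 Arrays were curated from the Consortium for Functional Glycomics database, 3228 in total, and kept only where the protein sequence was available. Binding is expressed as a within-array Z-score. This score was averaged across arrays of the same protein sequence at different concentrations or buffers and across linkers, and negative values can be read as non-binding.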
# [2] = biological target: GlcNAc(b1-2)Man(a1-3)[GlcNAc(b1-4)][GlcNAc(b1-2)Man(a1-6)]Man(b1-4)GlcNAc(b1-4)[Fuc(a1-6)]GlcNAc
# Outline: as §1
# [3] = biological target: GlcNAc(b1-3)Gal(b1-4)GlcNAc(b1-2)[GlcNAc(b1-3)Gal(b1-4)GlcNAc(b1-6)]Man(a1-6)[GlcNAc(b1-3)Gal(b1-4)GlcNAc(b1-2)Man(a1-3)]Man(b1-4)GlcNAc(b1-4)GlcNAc
# Outline: as §1
# [4] = biological target: GlcNAc(b1-3)Gal(b1-4)GlcNAc(b1-3)Gal(b1-4)GlcNAc
# Outline: as §1
# [5] = biological target: GlcNAc(b1-3)Gal(b1-4)GlcNAc(b1-3)Gal(b1-4)GlcNAc(b1-3)Gal(b1-4)GlcNAc(b1-3)Gal(b1-4)GlcNAc(b1-2)Man(a1-3)[GlcNAc(b1-3)Gal(b1-4)GlcNAc(b1-3)Gal(b1-4)GlcNAc(b1-3)Gal(b1-4)GlcNAc(b1-3)Gal(b1-4)GlcNAc(b1-2)Man(a1-6)]Man(b1-4)GlcNAc(b1-4)[Fuc(a1-6)]GlcNAc
# Outline: as §1
# [6] = biological target: GlcNAc(b1-3)Gal(b1-4)GlcNAc(b1-3)[GlcNAc(b1-3)Gal(b1-4)GlcNAc(b1-3)]GalNAc
# Outline: as §1
# [7] = biological target: GlcNAc(b1-3)Gal(b1-4)GlcNAc(b1-6)[Gal(b1-3)]GalNAc
# Outline: as §1
# GlcNAc(b1-3)Man = biological target: GlcNAc(b1-3)Man
# Outline: as §1
# [8] = biological target: Man(a1-2)Man(a1-3)[Man(a1-2)Man(a1-6)]Man
# Outline: as §1
# [9] = biological target: Man(a1-2)Man(a1-3)[Man(a1-2)Man(a1-6)]Man(a1-6)[Man(a1-2)Man(a1-2)Man(a1-3)]Man(b1-4)GlcNAc(b1-4)GlcNAc
# Outline: as §1
# [10] = biological target: Man(a1-2)Man(a1-6)[Man(a1-3)]Man(a1-6)[Man(a1-2)Man(a1-2)Man(a1-3)]Man
# Outline: as §1
# [11] = biological target: Man(a1-3)[Man(a1-6)]Man(b1-4)GlcNAc(b1-4)GlcNAc
# Outline: as §1
# [12] = biological target: Man(a1-3)[Man(a1-6)]Man(b1-4)GlcNAc(b1-4)[Fuc(a1-6)]GlcNAc
# Outline: as §1
# Neu5Ac(a2-3)Gal = biological target: Neu5Ac(a2-3)Gal
# Outline: as §1
# [13] = biological target: Neu5Ac(a2-3)Gal(b1-3)GalNAc
# Outline: as §1
# [14] = biological target: Neu5Ac(a2-3)Gal(b1-3)GlcNAc(b1-3)Gal(b1-3)GlcNAc
# Outline: as §1
# [15] = biological target: Neu5Ac(a2-3)Gal(b1-4)GlcNAc(b1-2)Man
# Outline: as §1
# [16] = biological target: Neu5Ac(a2-3)Gal(b1-4)GlcNAc(b1-3)Gal(b1-4)GlcNAc(b1-6)[Gal(b1-3)]GalNAc
# Outline: as §1
# [17] = biological target: Neu5Ac(a2-3)Gal(b1-4)GlcNAc(b1-6)[Neu5Ac(a2-3)Gal(b1-3)]GalNAc
# Outline: as §1
# [18] = biological target: Neu5Ac(a2-3)Gal(b1-4)[Fuc(a1-3)]GlcNAc(b1-3)GalNAc
# Outline: as §1
# [19] = biological target: Neu5Ac(a2-3)Gal6S(b1-4)GlcNAc
# Outline: as §1
# [20] = biological target: Neu5Ac(a2-3)[GalNAc(b1-4)]Gal(b1-4)GlcNAc
# Outline: as §1
# [21] = biological target: Neu5Ac(a2-6)Gal(b1-4)GlcNAc(b1-2)Man(a1-3)Man(b1-4)GlcNAc(b1-4)GlcNAc
# Outline: as §1
# [22] = biological target: Neu5Ac(a2-6)Gal(b1-4)GlcNAc(b1-2)Man(a1-3)[GlcNAc(b1-2)Man(a1-6)]Man(b1-4)GlcNAc(b1-4)GlcNAc
# Outline: as §1
# [23] = biological target: Neu5Ac(a2-6)Gal(b1-4)GlcNAc(b1-2)Man(a1-6)Man(b1-4)GlcNAc(b1-4)GlcNAc
# Outline: as §1
# [24] = biological target: Neu5Ac(a2-6)Gal(b1-4)GlcNAc(b1-2)Man(a1-6)[Man(a1-3)]Man(b1-4)GlcNAc(b1-4)GlcNAc
# Outline: as §1
# [25] = biological target: Neu5Ac(a2-6)Gal(b1-4)GlcNAc(b1-6)[Gal(b1-3)]GalNAc
# Outline: as §1
# [26] = biological target: Neu5Ac(a2-6)GlcNAc(b1-4)GlcNAc(b1-4)GlcNAc
# Outline: as §1
# Neu5Ac(b2-6)GalNAc = biological target: Neu5Ac(b2-6)GalNAc
# Outline: as §1
# [27] = biological target: Neu5Gc(a2-8)Neu5Gc(a2-3)Gal(b1-4)GlcNAc(b1-3)Gal(b1-4)GlcNAc
# Outline: as §1
binder,measurement,setting,value
AidA (Burkholderia cenocepacia) (protein) MSRVTDVLVSFDTETILKKYPNPSKNPAAPTLIDWRYVYMVTNQDNVISGQAGGELDLKAQVGDLIRWRETSLSLGFENQVVFYKFIGNVGNDLISTPTPRVAEASIPVPNTSKPEVPTCQKVANYYWSSECLKVGRVTYHFQFQIIDRNCQSQGCFSWDPFISIHN,glycan array binding signal (z-score),[1],0.177
same,glycan array binding signal (z-score),[2],-0.375
same,glycan array binding signal (z-score),[3],2.61
same,glycan array binding signal (z-score),[4],0.86
same,glycan array binding signal (z-score),[5],-0.735
same,glycan array binding signal (z-score),[6],-0.928
same,glycan array binding signal (z-score),[7],-0.57
same,glycan array binding signal (z-score),GlcNAc(b1-3)Man,-0.022
same,glycan array binding signal (z-score),[8],-0.113
same,glycan array binding signal (z-score),[9],0.274
same,glycan array binding signal (z-score),[10],-0.364
same,glycan array binding signal (z-score),[11],-0.131
same,glycan array binding signal (z-score),[12],1.97
same,glycan array binding signal (z-score),Neu5Ac(a2-3)Gal,-0.347
same,glycan array binding signal (z-score),[13],-0.739
same,glycan array binding signal (z-score),[14],-0.146
same,glycan array binding signal (z-score),[15],1.58
same,glycan array binding signal (z-score),[16],-0.559
same,glycan array binding signal (z-score),[17],-0.108
same,glycan array binding signal (z-score),[18],1.86
same,glycan array binding signal (z-score),[19],-0.261
same,glycan array binding signal (z-score),[20],-0.388
same,glycan array binding signal (z-score),[21],-0.123
same,glycan array binding signal (z-score),[22],-0.443
same,glycan array binding signal (z-score),[23],-0.428
same,glycan array binding signal (z-score),[24],0.17
same,glycan array binding signal (z-score),[25],-0.153
same,glycan array binding signal (z-score),[26],-0.74
same,glycan array binding signal (z-score),Neu5Ac(b2-6)GalNAc,0.412
same,glycan array binding signal (z-score),[27],-0.459

# Reference: the supplement of paper PMC8728848
